# From PubChem BioAssay (Tox21)
# Values without a mark were called inactive. Results filed as inconclusive are left out. Entries that show only a call come without a potency. The source made the active and inactive calls. Calls come from the whole dose curve; as a rule, active = well fitted curve in the direction sought with a large enough effect in the repeat runs; inconclusive = weak or mixed curves; inactive = no such curve, though single readings can be large; an effect the other way counts as inactive or inconclusive.
# Tests used:
# [1] = A CellTox Green Cytotoxicity Assay to monitor cytotoxicity in HEK293 cells - 40 hour (AID 1224871); note: nearly all actives have a fitted effect of over 45% in size
# In short: (§1)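 Cells (HEK293, 600/well) and dye reagent are dispensed together. After 5 h at 37 C, 23 nL compound is pinned in. Plates stay at 37 C for 40 h with fluorescence read at 0h, 8h, 16h, 24h, 32h and 40h.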
# [2] = qHTS RealTime-Glo MT Cell Viability Assay in HEK293 cells - 16 hour (AID 1224872); note: top concentration of the series differs between compounds; nearly all actives have a fitted effect of over 50% in size
# In short: (§2)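 HEK293 cells were seeded at 600 cells/well together with NanoLuc luciferase and cell-permeant prosubstrate, preincubated 5 h at 37 C/5% CO2, then given compound in DMSO by pintool. Luminescence from viable-cell prosubstrate reduction was read repeatedly over 40 h.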
# [3] = qHTS RealTime-Glo MT Cell Viability Assay in HepG2 cells - 8 hour (AID 1224873); note: nearly all actives have a fitted effect of over 55% in size
# In short: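 Real-time viability: cells seeded at 600 per well together with NanoLuc and cell-permeant prosubstrate, compounds added after 5 h incubation. Luminescence tracked at 0, 8, 16, 24, 32 and 40 h of exposure.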
# [4] = A CellTox Green Cytotoxicity Assay to monitor cytotoxicity in HEK293 cells - 24 hour (AID 1224875); note: series mostly up to about 77 µM; nearly all actives have a fitted effect of over 45% in size
# In short: as §1
# [5] = A CellTox Green Cytotoxicity Assay to monitor cytotoxicity in HepG2 cells - 16 hour (AID 1224876); note: nearly all actives have a fitted effect of over 45% in size
# In short: (§3)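 Cells and non-lytic dye reagent are dispensed together (600 HepG2 cells/well) and incubated 5 h before DMSO compound transfer. Kinetic fluorescence is then recorded in the same wells during 40 h at 37 C.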
# [6] = qHTS RealTime-Glo MT Cell Viability Assay in HepG2 cells - 32 hour (AID 1224877); note: nearly all actives have a fitted effect of over 55% in size
# In short: (§4)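 HepG2 cells were seeded at 600 cells/well together with NanoLuc luciferase and a cell-permeant prosubstrate, preincubated 5 h at 37 C/5% CO2, then pin-dosed with compounds in DMSO. Nonlytic luminescence from viable cells was read at each time point.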
# [7] = A CellTox Green Cytotoxicity Assay to monitor cytotoxicity in HepG2 cells - 24 hour (AID 1224878); note: nearly all actives have a fitted effect of over 45% in size
# In short: as §3
# [8] = A CellTox Green Cytotoxicity Assay to monitor cytotoxicity in HepG2 cells - 40 hour (AID 1224879); note: nearly all actives have a fitted effect of over 40% in size; note: potency is the fitted concentration of half-maximal effect
# In short: as §3
# [9] = qHTS RealTime-Glo MT Cell Viability Assay in HEK293 cells - 0 hour (AID 1224880)
# In short: (§5)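 Real-time viability in HEK293: signal arises when living cells convert a prosubstrate for NanoLuc in the medium, so luminescence tracks viable cell number. Compound (23 nL, DMSO) added 5 h post-seeding; kinetic reads at 0–40 h, 37 C.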
# [10] = A CellTox Green Cytotoxicity Assay to monitor cytotoxicity in HEK293 cells - 32 hour (AID 1224881); note: nearly all actives have a fitted effect of over 40% in size
# In short: as §1
# [11] = A CellTox Green Cytotoxicity Assay to monitor cytotoxicity in HepG2 cells - 0 hour (AID 1224882); note: nearly all actives have a fitted effect of over 35% in size
# In short: as §3
# [12] = A CellTox Green Cytotoxicity Assay to monitor cytotoxicity in HepG2 cells - 32 hour (AID 1224883); note: nearly all actives have a fitted effect of over 50% in size
# In short: as §3
# [13] = A CellTox Green Cytotoxicity Assay to monitor cytotoxicity in HEK293 cells - 8 hour (AID 1224884); note: nearly all actives have a fitted effect of over 35% in size
# In short: as §1
# [14] = qHTS RealTime-Glo MT Cell Viability Assay in HepG2 cells - 16 hour (AID 1224885); note: nearly all actives have a fitted effect of over 50% in size
# In short: as §4
# [15] = qHTS RealTime-Glo MT Cell Viability Assay in HEK293 cells - 24 hour (AID 1224886); note: top concentration of the series differs between compounds; nearly all actives have a fitted effect of over 50% in size
# In short: as §2
# [16] = qHTS RealTime-Glo MT Cell Viability Assay in HEK293 cells - 8 hour (AID 1224887)
# In short: as §5
# [17] = A CellTox Green Cytotoxicity Assay to monitor cytotoxicity in HEK293 cells - 16 hour (AID 1224888); note: nearly all actives have a fitted effect of over 35% in size
# In short: as §1
# [18] = qHTS RealTime-Glo MT Cell Viability Assay in HepG2 cells - 0 hour (AID 1224889); note: nearly all actives have a fitted effect of over 50% in size
# In short: as §4
# [19] = qHTS RealTime-Glo MT Cell Viability Assay in HEK293 cells - 40 hour (AID 1224874); conditions: RealTime-Glo luminescence; max response: stronger effect = lower value; note: nearly all actives have a fitted effect of over 50% in size
# In short: as §5
SMILES,Potency [1],Potency [2],outcome [3],Potency [4],Potency [5],Potency [6],Potency [7],Potency [8],outcome [9],Potency [10],Potency [11],Potency [12],Potency [13],outcome [14],Potency [15],Potency [16],Potency [17],Potency [18],max response [19] [%]
CN1CCN(C2=Nc3cc(F)ccc3Cc3ccccc32)CC1,inactive,inactive,inactive,inactive,inactive,inactive,inactive,inactive,inactive,inactive,inactive,inactive,inactive,inactive,inactive,inactive,inactive,inactive,–
CCCCCCCCCCCCCCCCOP(=O)([O-])OCC[N+](C)(C)C,inactive,inactive,inactive,inactive,–,inactive,–,–,inactive,inactive,inactive,–,inactive,inactive,inactive,inactive,inactive,inactive,-6.12
CC1=C(O)C(=O)OC1C (stereo not drawn),inactive,–,inactive,inactive,inactive,inactive,inactive,inactive,inactive,inactive,inactive,–,inactive,inactive,inactive,inactive,inactive,inactive,1.31
CCN(CCCc1ccccc1)CCCc1ccccc1,–,–,inactive,inactive,inactive,inactive,inactive,–,inactive,inactive,inactive,inactive,inactive,inactive,–,inactive,–,inactive,–
O=C1N(c2ccccc2)c2ccccc2C1(Cc1ccncc1)Cc1ccncc1,inactive,inactive,inactive,inactive,–,inactive,inactive,inactive,inactive,inactive,inactive,inactive,inactive,inactive,inactive,inactive,inactive,inactive,5.52
CC/C=C\CCOC(=O)C(C)C,–,inactive,inactive,inactive,inactive,inactive,inactive,inactive,inactive,inactive,inactive,inactive,inactive,inactive,–,inactive,–,inactive,-2.11
COC(=O)c1ccc(OC)cc1,inactive,inactive,inactive,inactive,inactive,inactive,inactive,inactive,inactive,inactive,inactive,inactive,inactive,inactive,inactive,inactive,inactive,inactive,0.622
CCCCNc1cc(C(=O)O)cc(S(N)(=O)=O)c1Oc1ccccc1,–,inactive,inactive,inactive,–,inactive,inactive,inactive,inactive,inactive,inactive,inactive,inactive,inactive,inactive,inactive,inactive,inactive,0.323
OCCN1CCN(CCO)CC1,inactive,–,inactive,inactive,inactive,inactive,inactive,–,inactive,inactive,inactive,–,inactive,inactive,inactive,inactive,–,inactive,–
CS(=O)(=O)c1ccc([C@@H](O)[C@@H](CF)NC(=O)C(Cl)Cl)cc1,–,inactive,inactive,inactive,inactive,inactive,inactive,inactive,inactive,inactive,inactive,inactive,inactive,inactive,inactive,inactive,inactive,inactive,11.3
CCCNC(C)C(=O)Nc1c(C)csc1C(=O)OC (stereo not drawn),inactive,inactive,inactive,inactive,inactive,inactive,inactive,inactive,inactive,inactive,inactive,–,inactive,inactive,inactive,inactive,inactive,inactive,-5.59
CN(CCCN1c2ccccc2CCc2ccccc21)CC(=O)c1ccc(Cl)cc1,inactive,–,inactive,inactive,–,inactive,–,21.3 µM (active),inactive,inactive,inactive,–,inactive,inactive,inactive,inactive,inactive,inactive,-24.7
CN1CCN(C2=Nc3ccccc3Oc3ccc(Cl)cc32)CC1,–,inactive,inactive,inactive,inactive,inactive,–,–,inactive,inactive,inactive,–,inactive,inactive,inactive,inactive,inactive,inactive,-25.8
C=CCc1cc(OC)c(O)c(C(=O)NCCO)c1,inactive,inactive,inactive,inactive,inactive,inactive,–,inactive,inactive,inactive,inactive,inactive,inactive,inactive,–,inactive,inactive,inactive,15.9
CC1CN(c2ccccc2)NC1=O (stereo not drawn),–,inactive,inactive,inactive,–,inactive,inactive,–,inactive,inactive,inactive,inactive,inactive,inactive,inactive,inactive,inactive,inactive,-13.5
CCCCNCCCC,inactive,inactive,inactive,inactive,inactive,inactive,inactive,inactive,inactive,inactive,inactive,inactive,inactive,inactive,–,inactive,inactive,inactive,–
